MITF act: increases MITF-driven TRPM1 promoter luciferase signal; SK-MEL-5 TRPM1-promoter luciferase, 24 h; % of positive control, neutral wells = 0; 300,000 compounds, 0.75% hits; AID 588334; activation, % at 12.5 µM;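 active means mean activation of at least 80% with every replicate also reaching 80%; inconclusive means mean reaches 80% but some replicate falls short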;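 further: 0% = neutral control wells and 100% = parthenolide positive control wells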
esBAF inh: blocks esBAF chromatin remodeling in mouse ES cells; Bmi1-luciferase knock-in reporter, 24 h; 100% = twice the neutral-well signal; 350,000 compounds, 2% hits; reporter increase, % at 12.5 µM; AID 602393; in the data active means activation above about 40%; inconclusive means no clear call, values can overlap the other calls;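 further: 0% = median of the plate's neutral control wells and 100% = double that signal; a rise in the Bmi1 reporter signal indicates esBAF inhibition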
Wnt act: activators of Wnt/beta-catenin signaling; Wnt/beta-catenin reporter cell assay, activator, plate reader; activation, % at 9.35 µM; 300,000 compounds, 1.2% hits; in the data active means activation above about 30%, passing the limit was not always enough; inconclusive means no clear call, values can overlap the other calls;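 further: 0% = neutral control wells and 100% = positive control wells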
FGF22 binding: binders of recombinant human FGF22 by thermal shift | SYPRO orange fluorescence; percent of sucrose octasulfate shift, DMSO zero | activity (Tm shift, normalised), % at 9.99 µM | 340,000 compounds, 1.5% hits;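 active means mean Tm shift, scaled 0 neutral to 100 positive control, at about 1.3% or above, every replicate too, limit read from the data; inconclusive means no clear call, values can overlap the other calls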
Target sequence (Q9HCT0 whole entry, looked up): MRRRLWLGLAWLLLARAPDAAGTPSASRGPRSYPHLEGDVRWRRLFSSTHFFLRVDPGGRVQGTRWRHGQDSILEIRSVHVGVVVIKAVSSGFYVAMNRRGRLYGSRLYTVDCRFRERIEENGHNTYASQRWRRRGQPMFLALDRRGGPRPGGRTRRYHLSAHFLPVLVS
SMARCA2 activ: activators of SMARCA2 function; MG213 cells, MMTV-luciferase reporter, dexamethasone, overnight; 370,000 compounds, 1% hits; activation, % at 9.1 µM; AID 652017; in the data active means activation above about 7.8%;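 further: 0% = vehicle wells and 100% = reference activator wells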
MLL AF4-AF9 inh: inhibitors of human MLL-AF4/AF9 interaction. AlphaScreen, biotin-AF4 peptide binding to FLAG-AF9. P42568. inhibition, % at 10 µM. 350,000 compounds, 0.47% hits;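 active means every replicate reaching a set inhibition limit, whatever the replicate mean, cut at about 25% in these data; inconclusive means mean inhibition reaches that limit but some replicates miss it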;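 further: 0% = plate neutral control median and 100% = total signal loss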
The depositor's hits bear a star; ? = inconclusive; / = no result shown; ! = not active in a repeat. In the library only some 4.3% were active in any assay of this set; here they are far more common.

SMILES | MITF act | esBAF inh | Wnt act | FGF22 binding | SMARCA2 activ | MLL AF4-AF9 inh
COC(=O)CSC1=NS(=O)(=O)c2ccccc21 | -54 | / | / | / | / | /
COc1ccc(NC(=O)CSc2nc(C)cs2)c([N+](=O)[O-])c1 | 21 | 31 | 46* | 0 | 0 | 6
O=C(Nc1cc2c(cc1Br)OCCCO2)c1cccnc1 | 10 | -4 | 5 | 0 | 4 | 0
CO[C@H]1CN(C)C(=O)c2ccc(NC(=O)c3ccc(F)cc3)cc2OC[C@H](C)N(C(=O)c2ccc(F)cc2)C[C@@H]1C | / | 1 | / | 0 | / | -1
Cc1ccccc1-c1nc(-c2ccc(NC(=O)c3ccc(Br)o3)cc2)no1 | 71 | 49* | / | / | 1 | /
Cc1ccc(C(=O)Nc2ccc(C(=O)/C=C/c3cccs3)cc2)cc1 | / | 69* | 9 | / | 3 | /
COc1ccc(NC(=O)c2c(Cl)n(C)c3ccccc23)cc1 | 16 | 59* | -1 | / | 3 | /
O=C1C(Nc2ccc(O)cc2)=C/C(=N/S(=O)(=O)c2cccs2)c2ccccc21 | -108 | / | -26 | 41 | -13 | 63*
O=C(COc1ccccc1Br)c1ccc2c(c1)OCO2 | 58 | 43* | 13 | 0 | 1 | -1
CN(C)/C=C/C(=O)c1ccc(Br)s1 | 24 | 16 | 3 | 43* | -3 | 0
CC(=O)c1ccc(N=Nc2ccc(N(C)C)cc2)cc1 | -3 | -49 | 4 | 0 | 5 | 4
COc1ccc(NC(=O)N(C)C[C@H]2OCCCC[C@H](C)Oc3ccc(NS(C)(=O)=O)cc3C(=O)N([C@@H](C)CO)C[C@@H]2C)cc1 | / | 4 | / | 0 | / | -4
CC(C)c1ccc2nc(N)sc2c1 | 92* | -5 | 11 | 0 | 4 | 1
Cc1ccc(C(=O)COC(=O)c2cccc([N+](=O)[O-])c2)s1 | 57 | 46* | 11 | 0 | 1 | 5
Cn1c(=Nc2ccc(N3CCOCC3)cc2)ccc2ccccc21 | 10 | -8 | 0 | / | -1 | /
O=C(c1ccc(-c2cccc(Cl)c2Cl)o1)N1CCOCC1 | 86* | 39 | 34* | 0 | -1 | 2
COc1ccc2c3c(n(C)c2c1)[C@H](CO)N(CC1CCCC1)CC31CCN(C(=O)CN(C)C)CC1 | / | / | / | 0 | / | 0
O=C(OCc1nc2ccccc2s1)c1ccccc1O | ? | / | 15 | 0 | 3 | -2
Cc1ccc(C(=O)Nc2cccc(NC(=O)c3ccc(C)cc3)n2)cc1 | / | / | 0 | 0 | 6 | 0
Cn1c(C(=O)NCCC2=CCCCC2)cc2c(=O)n3ccccc3nc21 | 65 | 44* | / | / | -1 | /
Cc1ccc(NC(=S)Nc2ccc(F)cc2)c(C)c1 | 2 | 35 | 7 | 44* | -2 | -4
CO[C@@H](CN(C)C(=O)C1CCOCC1)[C@@H](C)CN([C@H](C)CO)S(=O)(=O)c1ccccc1 | / | -5 | / | 0 | / | -1
CCS(=O)(=O)N1CCCC(c2nc(-c3cccc(OC)c3)no2)C1 (stereo unspecified) | 56 | 67* | 10 | 0 | 4 | 4
CCCCC(=O)Nc1ccc2c(c1)oc1ccccc12 | ? | / | 21 | / | 3 | /
CC1(C)Cc2c(sc3nc(-c4cc5ccccc5o4)n(N)c(=O)c23)CO1 | 129* | 48* | / | / | 5 | /
SMILES | MITF act | esBAF inh | Wnt act | FGF22 binding | SMARCA2 activ | MLL AF4-AF9 inh
Cc1ccc(C(=O)Nc2ccc(N3CCCCC3)cc2)cc1 | 106* | 40 | ? | 0 | 5 | -2
C[C@@H]1CN([C@H](C)CO)C(=O)c2cc(NC(=O)Nc3cccc4ccccc34)ccc2O[C@H]1CN(C)C(=O)Nc1cccc2ccccc12 | / | 11 | / | 0 | / | -2
CC(=O)N(C)C[C@@H]1Oc2cc(C#Cc3ccncc3)ccc2S(=O)(=O)N([C@@H](C)CO)C[C@@H]1C | / | 3 | / | 1 | / | -3
Cc1nc2c(ccc3nc(NC(=O)C4CC4)sc32)s1 | -20 | 68* | 5 | 0 | 0 | 3
COc1ccccc1NC(=O)N1C[C@@H](O)COC[C@@H]2O[C@@H](CC(=O)NCCc3ccncc3)CC[C@H]21 | / | -3 | / | 0 | / | 0
COC(=O)c1ccc(N2CCN(c3ccccc3)CC2)nc1 | 100* | 50* | 25 | 0 | 2 | 1
Cc1ccnc(NC(=O)c2cccc(S(=O)(=O)N3CCCc4ccccc43)c2)c1 | 88* | / | 30 | 0 | 3 | -3
CCn1c(SC(C)C(=O)NC2CCCC2)nc2cc(S(N)(=O)=O)ccc21 (stereo unspecified) | -9 | -5 | 48* | 0 | 1 | -1
C[C@@H]1CCCCO[C@H](CN(C)C(=O)Nc2ccc(C(F)(F)F)cc2)[C@@H](C)CN([C@H](C)CO)C(=O)c2cc(NS(=O)(=O)c3cn(C)cn3)ccc2O1 | / | -4 | / | 1.5* | / | -3
N/C(=N\OC(=O)c1cccc2ccccc12)c1ccc(Br)cc1 | -3 | / | 3 | 44* | 6 | -2
CSc1nc2ccc(NC(=O)c3ccc(Cl)s3)cc2s1 | / | 50* | 26 | 0 | 3 | -8
Cc1cccc(Nc2nc(-c3ccc4c(c3)OCCO4)cs2)c1 | 78 | 20 | / | / | 5 | /
CCNC(=O)COc1ccc(-c2ccccc2)cc1 | / | 19 | 40* | / | -1 | /
COc1ccc(NC(=O)/C=C/c2cccc(Br)c2)cn1 | 44 | 67* | -4 | 0 | -2 | 3
O=C(C[C@@H]1CC[C@@H]2[C@H](COC[C@@H](O)CN2C(=O)C2CC2)O1)NCc1ccccc1Cl | / | -11 | / | 0 | / | 0
COc1ccc(S(=O)(=O)Nc2ccc3c(c2)CC(=O)N([C@H](C)CO)C[C@H](C)[C@H](CN(C)C(=O)Nc2c(C)noc2C)O3)cc1 | / | -8 | / | 0 | / | -1
COc1ccc(/C=C/C(=O)c2ccc(Cl)s2)cc1O | / | 56* | / | / | 2 | /
CC1(C)Cc2c(sc(NC(=O)Cc3ccccc3)c2C#N)C(C)(C)N1 | / | -16 | -1 | 0 | -1 | 5
CCn1cc(C(=O)N2CCN(c3ccccn3)CC2)c2cc(OC)c(OC)cc2c1=O | 2 | -9 | -1 | / | 8.4* | /
COc1ccc(CNC(=O)Cn2cccc2C(=O)c2ccccc2)cc1 | 68 | 53* | 7 | 0 | -1 | 1
Cc1cc(COc2ccccc2)oc1C(=O)O | / | 51* | 1 | 0 | 3 | -4
O=C(NCCc1cccs1)c1ccc(CS(=O)Cc2cccc(Cl)c2)o1 (stereo unspecified) | / | / | 1 | 43* | -2 | -5
Oc1cc(NCCc2cccnc2)cc2cccnc12 | -44 | -3 | 3 | 0 | 1 | ?
CCCCN1C(=O)c2cccc3cc(O)cc(c23)C1=O | / | / | 61* | 0 | -1 | 1
Cc1ccc(N2CN=C(c3ccccc3)NC2=S)cc1 | 60 | 57* | / | / | 2 | /
O=C(CCN1CCCCC1)NCC[C@H]1CC[C@H](NS(=O)(=O)c2cccc(F)c2)[C@@H](CO)O1 | / | -2 | / | 0 | / | 1
NC(=O)NCC#Cc1ccc2c(c1)[C@]1(C(=O)N2)[C@H](C(N)=O)[C@H]2C(=O)O[C@H](c3ccccc3)[C@H](c3ccccc3)N2[C@@H]1c1ccccc1OCCO | / | / | / | 0 | / | 12
COc1ccc2c(c1)CCc1c(C(=O)N3CCCCCC3)noc1-2 | 121* | 44* | / | / | 3 | /
COc1ccc(CC(=O)Nc2cc(S(=O)(=O)N3CCOCC3)ccc2N2CCCC2)cc1 | / | 2 | -6 | 43* | 4 | -3
CC(C)(C)C(=O)N1CCN(CCN2C(=O)c3cccc4cccc(c34)C2=O)CC1 | / | -8 | -1 | 0 | 0 | 0
